# The supplement of paper PMC6897291
# Test system: U-2932
# Assay: growth inhibition by drug alone (1 - RLU/untreated control) (fraction); higher = stronger inhibition
# Settings: 177Lu-lilotomab satetraxetan 0 ug/ml
# Method: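 U-2932 ABC-DLBCL cells were pretreated or not for 18 h with 1 ug/ml 177Lu-lilotomab satetraxetan (600 MBq/mg), washed and seeded (3000 cells/well) on 384-well plates pre-printed with the Selleck Cambridge Cancer Compound library. Viability was read by RealTime-Glo luminescence on days 3-6 after seeding. Effect = 1 - RLU/mean RLU of the 48 untreated no-drug control wells per plate; Bliss score = (M-E)/(1-Fa), with E the expected Bliss-additive effect.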
Structure (SMILES),"growth inhibition by drug alone (10 nM, time (day): 3)","growth inhibition by drug alone (10 nM, time (day): 4)","growth inhibition by drug alone (10 nM, time (day): 5)","growth inhibition by drug alone (10 nM, time (day): 6)","growth inhibition by drug alone (1000 nM, time (day): 3)","growth inhibition by drug alone (1000 nM, time (day): 4)","growth inhibition by drug alone (1000 nM, time (day): 5)","growth inhibition by drug alone (1000 nM, time (day): 6)"
C[C@@H](Oc1cc(-c2cnn(C3CCNCC3)c2)cnc1N)c1c(Cl)ccc(F)c1Cl,0.0921,0.0793,0.115,-0.0753,0.154,0.193,0.301,0.419
c1ccc2c(-c3cnn4cc(-c5ccc(N6CCNCC6)cc5)cnc34)ccnc2c1,-0.114,-0.118,-0.0883,0.0163,-0.0225,-0.0275,-0.0302,0.125
Cc1cc(Nc2cc(N3CCN(C)CC3)nc(/C=C/c3ccccc3)n2)n[nH]1,-0.0691,-0.0558,-0.0606,-0.0133,0.102,0.0113,0.0189,0.221
N#CC[C@H](C1CCCC1)n1cc(-c2ncnc3[nH]ccc23)cn1,0.018,0.0281,-0.0548,-0.139,-0.0929,-0.0506,-0.111,-0.125
COc1cc2c(cc1O)CC[C@@H]1[C@@H]2CC[C@]2(C)[C@@H](O)CC[C@@H]12 [2-Methoxyestradiol],-0.0505,-0.0559,-0.104,-0.0895,0.719,0.771,0.777,0.788
